# Data as given in PubChem BioAssay AID2685 (National Center for Advancing Translational Sciences (NCATS), 2010).
# The whole screen tested about 320,000 compounds, of which about 2,100 (0.66%) were called active. Another 53% or so got no clear call; they are omitted. Calls follow the shape of the dose curve; as a rule, active = well fitted inhibition curve with a large enough effect in the signal ratio, with a control signal flat (not every such curve was filed as active); inconclusive = small, poorly fitted or top-dose-only effect, or effect the other way, or a change in a side signal; inactive = flat fitted curve, though single readings scatter; the % refers to the signal ratio. The list comes from a sample in which actives are over-represented; it also holds similar structures and randomly drawn compounds.
# Assay: qHTS Assay for Lipid Storage Modulators in Drosophila S3 Cells;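 as to cell number change: cells counted by Cell Tracker Red CMTPX staining in the red channel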; as to lipid storage change, negative = inhibition: % is scaled to controls: 0 for no effect and ±100 for the full control effect
# Conditions: BODIPY lipid droplet fluorescence, 18-24 h, cells fed with added oleic acid; cell number change: measured here: cell count max response; series mostly up to 46.1 µM
# Procedure, shortened: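 Drosophila S3 cells loaded with oleic acid (400 uM, as added) and compounds at several concentrations; lipid droplets imaged by 488-nm laser-scanning cytometry, 500–530 nm intensity and object ratio to cell channel. Percent activity normalized to 20 uM Triacsin C.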
# Potency is read from the fitted curve at half-maximal effect.
Compound,Potency,cell number change [%],"lipid storage change, negative = inhibition"
O=C(N1CCN=C1SCc1cccnc1)C12CC3CC(CC(C3)C1)C2,inactive,–,–
Cc1ccc(NC(=O)CN(C)S(=O)(=O)c2ccc3c(c2)n(C)c(=O)c(=O)n3C)c(C)c1,inactive,25.1,–
CCCNc1c(NS(=O)(=O)c2ccc(Br)cc2)c(=O)oc2ccccc12,inactive,-47.1,–
Cc1cccc(NC(=O)c2cccc(N3C(=O)CCC3=O)c2)c1,inactive,-21.8,–
Cn1c(C(=O)Nc2ccccc2)cc2sccc21,inactive,-17.5,–
CS(=O)(=O)N1CCN(c2ccc(C(=O)N3CCOCC3)cc2[N+](=O)[O-])CC1,inactive,10.2,–
COc1ccc(NCc2nnc(SCC(=O)NCc3ccco3)n2-c2ccccc2OC)cc1,inactive,13.6,–
N=C1C(=O)OCC1c1ccccc1NC(=O)c1ccc(F)cc1 (configuration not stated),inactive,-9.08,–
Cc1ccc2cc(C(c3nnnn3C3CCCC3)N(Cc3ccccc3)Cc3ccco3)c(=O)[nH]c2c1 (configuration not stated),inactive,-7.33,–
O=C(Nc1sc2c(c1C(=O)O)CCCCC2)c1ccccc1F,inactive,-1.56,–
COc1ccc(NC(=O)C(=O)Nc2cccc3cccnc23)cc1OC,inactive,32.1,–
CCn1nc(NS(=O)(=O)c2ccc([N+](=O)[O-])cc2)c2cc3cccc(C)c3nc21,1460 nM (active),-19.5,–
CC(C)OC(=O)n1c(=S)oc2ccccc21,inactive,-3.93,–
O=C(NCc1cccc(Cl)c1)C1CCC(=O)N(CCCN2CCCC2=O)C1 (configuration not stated),1840 nM (active),15.8,–
O=C(CSc1cn[nH]n1)Nc1ccccc1F,–,16.5,-23.4% [at 0.0737 µM] (inactive)
CN(C)c1ccc(/C=N/NC(=O)c2ccc(CN3C(=O)c4cccc5cccc3c45)cc2)cc1,inactive,10.4,–
COc1cccc(-c2ncc3ccccc3c2COC(=O)c2ccc(Br)cc2)c1,inactive,2.33,–
O=C(CSc1nc2ccccc2nc1N1CCCC1)Nc1ccc(F)cc1,inactive,7.49,–
CCn1c(CNC(=O)COc2c(C)cccc2C)nnc1SCC(=O)Nc1nccs1,inactive,-11,–
CCc1ccc(C(=O)COC(=O)CNC(=O)CNC(=O)Cc2ccccc2)cc1,inactive,-4.14,–

Compound,Potency,cell number change [%],"lipid storage change, negative = inhibition"
COC(=O)c1c(NC(=O)c2ccccc2OC)sc(C(=O)N2CCOCC2)c1C,inactive,4.76,–
Cc1c(CCOC(=O)C23CC4(C)CC(C)(CC(C)(C4)C2)C3)sc[n+]1CC(=O)c1ccccc1,18400 nM (active),-53.8,–
CCN1CCc2c(sc(NC(=O)c3ccc(S(=O)(=O)N(C)CC4CCCO4)cc3)c2C(N)=O)C1 (configuration not stated),2910 nM (active),-26.3,–
COC(=O)CN(n1cnnc1)S(=O)(=O)c1ccccc1Cl,inactive,-1.98,–
CCCCNC(=S)NNC(=O)c1cccnc1,inactive,0.804,–
CCOC(=O)C1C(=O)Nc2nc(C)nn2C1c1ccccc1 (configuration not stated),inactive,–,–
O=C1Nc2cc(C(=O)N3CCc4ccccc4C3)ccc2S/C1=C\c1ccccc1,651 nM (active),17.1,–
COc1cccc(NC(=O)c2ccn(C)n2)c1,inactive,-7.57,–
CCOC(=O)C1CCN(S(=O)(=O)c2ccc(OC)c(OC)c2)CC1,inactive,–,–
CC(=O)c1cccc(NC(=O)NC2CCCCCCC2)c1,inactive,–,–
COc1cc(F)c(C2=CC(=O)C[C@H](c3ccc4c(c3)OCO4)C2)cc1F,inactive,-8.29,–
CCn1nc(NC(=O)C(C)(C)C)c2cc3cccc(C)c3nc21,2910 nM (active),12.4,–
CC(C)N1CCc2c(sc(NC(=O)c3ccc(S(=O)(=O)N(C)CC4CCCO4)cc3)c2C(N)=O)C1 (configuration not stated),7310 nM (active),-19.4,–
O=C(NCCS(=O)(=O)c1ccc(Br)cc1)c1ccccc1,inactive,14,–
CC1=NN(C(C#N)c2ccc(F)cc2)C(c2ccccc2)C1 (configuration not stated),inactive,-11.4,–
CC(C)CCNC(=O)CN(Cc1ccc2c(c1)OCO2)C(=O)CCC(=O)Nc1ccccn1,inactive,2.93,–
O=S(=O)(NCc1cccnc1)c1ccc(Br)c2ccccc12,inactive,10.4,–
CCc1ccc(NC(=O)C2CCN(S(=O)(=O)c3c(C)noc3C)CC2)cc1,inactive,–,–
CC1=C(C)CC(C(=O)NCC(=O)c2ccccc2)C(C(=O)O)C1 (configuration not stated),inactive,–,–
COCC(=O)Nc1cc(C(=O)NCC(C)C)ccc1Cl,inactive,4.26,–

Compound,Potency,cell number change [%],"lipid storage change, negative = inhibition"
COc1ccc(Cc2nc3ccccc3[nH]c2=O)cc1,3260 nM (active),–,–
COc1cc2c(cc1OC)C(c1ccc([N+](=O)[O-])cc1)NC(=O)C2 (configuration not stated),6510 nM (active),-4.67,–
Cc1ccc(OCC(=O)Nc2ccc(N3CCN(S(C)(=O)=O)CC3)cc2)cc1,inactive,18.1,–
CCC1CCCCN1CCCNC(=O)C1CCCN(c2nn3c(=O)cc(C)nc3s2)C1 (configuration not stated),inactive,–,–
Cc1cc2c(cc1S(=O)(=O)NCc1ccccc1)n(C)c(=O)c(=O)n2C,inactive,-17.3,–
CC(=O)Nc1ccc2oc(-c3ccccc3)nc2c1,inactive,17.7,–
CC(C)=CCN1CCN(Cc2cnc(-c3ccccc3)s2)CC1CCO (configuration not stated),inactive,-2.03,–
O=C(CCl)Nc1c2c(nn1-c1ccccc1)CSC2,20600 nM (active),-21.4,–
O=C(Cc1ccc(F)cc1)N1CCN(c2ccc([N+](=O)[O-])cc2)CC1,inactive,11.6,–
COc1ccccc1NC(=O)NCCN1CCCCC1,inactive,6.08,–
O=C(NCCS(=O)(=O)N1CCN(c2ccccc2)CC1)C1CC(=O)N(c2ccc(F)cc2)C1 (configuration not stated),inactive,-3.13,–
COC(=O)c1ccc(CNC(=O)CNC(=O)c2sc3ccccc3c2Cl)cc1,inactive,3.22,–
Cc1cc(-c2ccco2)n(CC(=O)O)n1,inactive,-13.3,–
COc1ccc(CNC(=O)C2=CC(c3ccc(OC)c(OC)c3)=NS(=O)(=O)N2C)cc1,inactive,-8.36,–
COc1ccc(C(=O)NC2CCCc3c2cnn3-c2cc(F)cc(F)c2)c(OC)c1OC (configuration not stated),inactive,–,–
Cc1ccccc1/C=N/n1c(COc2ccccc2)n[nH]c1=S,inactive,4.96,–
COc1ccc(OC)c(NC(=O)c2cc(-c3c(C)cc(C)cc3O)n[nH]2)c1,206 nM (active),13.7,–
Cc1ccc(Cn2nnc3c(=O)[nH]c(C4CCN(S(=O)(=O)c5ccc(F)cc5)CC4)nc32)cc1,inactive,8.95,–
